Hits are enriched below; roughly 2.1% of the tested compounds scored in any of these assays.
EP2 mod = modulators of human EP2 prostaglandin E2 receptor; P43116; AID 940; 0.83% of 260,000 active; induction, % at 25 µM; EP2-expressing cells, cAMP HTRF FRET, PGE2 co-stimulation;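 active = compounds whose cAMP rise, as percent of the full-agonist control response, exceeds 60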;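 note: rat C6 glioma line stably carrying human EP2 under a CMV promoter; the protocol text gives 20 µM as final concentration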
CHT PAM = human CHT allosteric activation; Q9GZV3; CHT-expressing cells, membrane potential dye, choline EC20; stronger effect = higher value; LV-AA mutant CHT in HEK293 cells; B-score at 10 µM; 0.49% of 310,000 active; AID 488977;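 active = initial fluorescence not abnormally high and integrated response B-score, plate-corrected, over 3 SD above library mean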
Target sequence (Q9GZV3 whole entry, looked up): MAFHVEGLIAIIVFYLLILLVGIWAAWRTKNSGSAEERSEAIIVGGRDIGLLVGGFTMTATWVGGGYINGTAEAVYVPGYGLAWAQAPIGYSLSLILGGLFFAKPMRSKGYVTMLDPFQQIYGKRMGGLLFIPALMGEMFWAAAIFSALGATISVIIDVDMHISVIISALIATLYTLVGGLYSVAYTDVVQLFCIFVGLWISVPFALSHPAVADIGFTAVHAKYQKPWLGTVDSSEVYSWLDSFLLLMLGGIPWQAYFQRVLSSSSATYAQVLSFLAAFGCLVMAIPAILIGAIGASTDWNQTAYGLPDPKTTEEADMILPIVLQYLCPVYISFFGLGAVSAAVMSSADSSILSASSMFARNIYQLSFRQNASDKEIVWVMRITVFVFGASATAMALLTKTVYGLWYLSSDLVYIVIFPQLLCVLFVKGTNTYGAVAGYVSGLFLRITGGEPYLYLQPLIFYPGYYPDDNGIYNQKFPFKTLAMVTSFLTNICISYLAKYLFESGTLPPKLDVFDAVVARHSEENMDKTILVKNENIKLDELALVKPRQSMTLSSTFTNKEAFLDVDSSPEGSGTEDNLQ
CHT inh = inhibitors of human choline transporter CHT. AID 488975. Q9GZV3. CHT-expressing cells, membrane potential dye, choline response; stronger effect = lower value. B-score at 10 µM. 0.86% of 310,000 active;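 active = B-score over 3 SD under the library average, and starting fluorescence ratio not unusually high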;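 note: choline stimulus applied at its EC90 after an EC20 pre-addition; B-score computed on integrated fluorescence ratio after choline addition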
EP2 antag = inhibitors of human EP2 prostaglandin E2 receptor; P43116; inhibition, % at 25 µM; C6 glioma cells expressing human EP2, cAMP TR-FRET; cells stimulated with saturating PGE2; 0.52% of 260,000 active;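 active = percent inhibition above 40 after rounding to a whole number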;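 note: rat C6 glioma host cells with rolipram phosphodiesterase inhibitor present; the protocol text gives 20 µM as final concentration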
CHT block conf = human CHT inhibition, confirmatory screen. shares compounds with CHT inh. CHT activity remaining % of control (stronger effect = lower value), % at 10 µM. AID 493221. 70% of 2,400 active. CHT-expressing cells, choline membrane potential dye; LV-to-AA substituted CHT, HEK293 cells;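 active = choline transporter activity left, mean of duplicates at 10 µM, below buffer-only control mean minus 3 SD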;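 note: depolarization triggered by choline at its EC90 following an EC20 pre-addition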
HEK293 CHT ctr = counter-screen for CHT inhibitors: effect in parental HEK293 cells. membrane potential ratio readout (active if shifted either direction beyond buffer ±3SD; no single direction) at 10 µM. AID 493222. membrane potential dye, choline response; active = decrease or increase beyond buffer ±3SD. shares compounds with CHT inh. 4% of 2,400 active;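 note: parental cells lack the transporter so any hit is non-specific; ratio is peak minus trough fluorescence over baseline after EC90 choline challenge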
A number is an active result; i = inactive; nt = no result shown.

SMILES	EP2 mod	CHT PAM	CHT inh	EP2 antag	CHT block conf	HEK293 CHT ctr
CCC1CCCCN1c1nc(-c2ccncc2)nc2ccccc12 (stereo unspecified)	i	i	i	i	nt	nt
Cc1ccccc1Nc1nc(N)nc(COC(=O)C(NC(=O)c2ccco2)C(C)C)n1 (stereo unspecified)	i	i	-6.2	i	i	i
COc1cccc(C(=O)NN/C(C)=C/C(=O)C(F)(F)C(F)(F)C(F)(F)F)c1	i	i	-8.4	i	67%	i
O=C(Cc1ccccc1)Nc1ccccc1Sc1ccccc1	i	i	i	i	nt	nt
CCN1CCN(c2cc(C)c3cc(NC(=S)N4CCCC4)ccc3n2)CC1	i	i	i	i	nt	nt
CCOC(=O)c1cnc(SCC(=O)Nc2ccccc2OCC)nc1N	i	nt	nt	i	nt	nt
CCOc1ccc2[nH]c(=O)c(C(c3nnnn3Cc3ccc(OC)cc3)N3CCN(C)CC3)cc2c1 (stereo unspecified)	i	nt	nt	i	nt	nt
CC(=O)N(C)c1ccc(OCC(O)CN(c2ccccc2C)S(=O)(=O)c2ccc(C)cc2)cc1 (stereo unspecified)	nt	i	-18	nt	-11%	i
Cc1nnc(SCc2ccc(F)cc2)n1NC/C=C/c1ccccc1	i	i	-7.1	i	i	i
COc1cc(/C=C2/C(=O)N(c3cccc(Br)c3)N=C2C)cc(OC)c1O	nt	i	-5.2	nt	45%	i
Cc1ccccc1/C=N/n1c(-c2ccccn2)n[nH]c1=S	i	i	i	i	nt	nt
CCn1c(SCC(=O)Nc2c(C)cccc2C)nnc1C1CCCCC1	i	nt	nt	i	nt	nt
CC1CCCC(C)N1C(=O)Cn1nc(-c2ccoc2)oc1=O (stereo unspecified)	i	nt	nt	nt	nt	nt
Cc1cc(=O)n(Cc2ccccc2)c(O)c1C#N	nt	i	i	nt	nt	nt
Cc1cc(C(=O)CSc2n[nH]c(N)n2)c(C)n1-c1ccc(F)cc1	i	i	-8.2	i	71%	i
C=CCn1c(SCC(=O)Nc2cc(C)ccc2C)nc2sc(C)cc2c1=O	i	nt	nt	i	nt	nt
c1ccc(N2CCN(Cc3ccnc4ccccc34)CC2)cc1	i	i	-11	i	i	i
NC(=O)CSc1nc2ccccc2n1Cc1ccccc1F	i	i	i	i	nt	nt
Cn1c(=S)c2[nH]c(SCCN3CCCC3)nc2n(C)c1=O	i	i	i	i	nt	nt
Cc1ccc(Nc2cc(C(=O)NCCCN3CCOCC3)c3ccccc3n2)cc1C	nt	i	i	nt	62%	i
O=C(COc1ccc2c3c(c(=O)oc2c1)CCC3)NCCCN1CCOCC1	nt	i	i	nt	nt	nt
COC(=O)c1c(NC(=O)c2ccccc2F)sc(C(=O)N2CCCCC2)c1C	i	nt	nt	i	nt	nt
COC(=O)Nc1ccc(S(=O)(=O)NNC(=O)c2c(O)c3ccccc3n(C)c2=O)cc1	nt	i	-5.8	nt	43%	i
O=C(NNC1=C(C(=O)C(F)(F)F)CCC1)c1ccc(Br)cc1	i	i	-7.47	i	43.1%	i
O=C(NNC1=C(C(=O)C(F)(F)F)CCC1)c1ccccc1O	i	i	-6.49	i	30.6%	i
SMILES	EP2 mod	CHT PAM	CHT inh	EP2 antag	CHT block conf	HEK293 CHT ctr
CNc1nc(SC)nc2ccsc12	i	i	-14	i	4.2%	i
COCCCN1C(=O)C(=O)/C(=C(\O)c2ccc(OC)cc2C)C1c1cccs1 (stereo unspecified)	i	nt	nt	i	nt	nt
CC(=O)Oc1cc2c3c(c1)/C(=C1/SC(=S)NC1=O)C(=O)N3C(C)(C)C=C2C	i	i	-6.8	i	37%	i
COc1ccc(NC(=O)CSc2cc(C)nc(SCC(=O)c3ccccc3)n2)cc1	i	nt	nt	i	nt	nt
NC(=O)CCCn1c(C(=O)c2cc(Cl)c(N)c(Cl)c2)c2ccc(C(F)(F)F)cc2[n+]1[O-]	nt	i	-10	nt	-1.6%	i
CCCCOC(=O)n1c(SCC(=O)N(CC)CC)nc2ccccc21	i	i	-5.2	i	i	i
Cc1ccc(C(=O)O)cc1NC(=S)NC(=O)c1ccc(COc2ccccc2)cc1	nt	i	-6.5	nt	48%	i
CCc1c(C2(O)CCCCC2)[nH]c2cc(C(F)(F)F)ccc12	nt	i	-5.7	nt	53%	i
Cc1ccc(C(=O)N/C(=C\C=C\c2ccccc2)C(=O)NCc2ccco2)cc1	i	i	-6.6	i	54%	i
